Results published in PubChem BioAssay (NCI).
Where “and” joins values, the source holds several entries; their conditions need not be identical. Equal values may be shown once. About 83,000 compounds went through this panel and 20% of them were active in at least one assay; those are over-represented in the sample as a whole.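 For each line, cells grew in 96-well plates with the test compound present at a single concentration for 48 hours.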 The source holds several records for some structures; these can differ, active in one and inactive in another. Calls of active or inactive are those of the source. Rule for the calls: active = growth percent below 10; inactive = the rest.

Key:
Test in all cases: NCI-60 one-dose screen, 48 h (100 = growth as untreated, 0 = no growth, -100 = all killed)
Conditions in all cases: 10 µM unless noted
[1] = tested on: SR leukemia
[2] = tested on: RPMI-8226 leukemia
[3] = tested on: OVCAR-8 ovarian
[4] = tested on: OVCAR-5 ovarian
[5] = tested on: OVCAR-4 ovarian
[6] = tested on: IGROV1 ovarian
[7] = tested on: OVCAR-3 ovarian
[8] = tested on: NCI/ADR-RES ovarian
[9] = tested on: SK-OV-3 ovarian
[10] = tested on: HS 578T breast

## COc1cc(/C=N/Nc2nc3c([nH]2)c(=O)n(C)c(=O)n3C)ccc1O
[1]
  growth: 89% (inactive) and 85.3% (inactive)
[2]
  growth: 98.3% (inactive) and 103% (inactive)
[3]
  growth: 103% (inactive) and 108% (inactive)
[4]
  growth: 107% (inactive) and 111% (inactive)
[5]
  growth: 108% (inactive)
[6]
  growth: 110% (inactive) and 124% (inactive)
[7]
  growth: 122% (inactive) and 110% (inactive)
[8]
  growth: 109% (inactive) and 111% (inactive)

## N=C1N=C(N)CS1
[1]
  growth: 99.2% (inactive)
[2]
  growth: 107% (inactive)
[4]
  growth: 109% (inactive)
[5]
  growth: 99.8% (inactive)
[9]
  growth: 109% (inactive)
[6]
  growth: 105% (inactive)
[7]
  growth: 106% (inactive)
[10]
  growth: 109% (inactive)
[8]
  growth: 113% (inactive)

## Cc1ccc(NCSc2ccc(Cl)cc2)cc1
[1]
  growth: 62.5% (inactive) and 67.7% (inactive)
[2]
  growth: 20.8% (inactive)
[3]
  growth: 97.3% (inactive) and 93.2% (inactive)
[4]
  growth: 106% (inactive)
[9]
  growth: 96.2% (inactive) and 97% (inactive)
[7]
  growth: 71.6% (inactive) and 78.9% (inactive)
[10]
  growth: 93.7% (inactive) and 102% (inactive)
[8]
  growth: 88% (inactive) and 95.8% (inactive)

## N#CC(C#N)=C/C=C/c1cccc([N+](=O)[O-])c1
[1]
  growth: -3.67% (active) and 3.74% (active)
[2]
  growth: -16.2% (active) and -9.65% (active)
[3]
  growth: -22.1% (active) and -35.4% (active)
[4]
  growth: 23.1% (inactive) and -10.2% (active)
[5]
  growth: 31.9% (inactive) and 21.2% (inactive)
[6]
  growth: 24% (inactive) and -7.91% (active)
[7]
  growth: -9.85% (active) and -42.4% (active)
[8]
  growth: 5.66% (active) and -10.2% (active)

## Cc1cc(N=Nc2ccc(C)c(N=Nc3cc(C)c(N)cc3N)c2)c(N)cc1N
[1]
  growth: 97.9% (inactive) and 35.1% (inactive)
[2]
  growth: 43.6% (inactive) and 88.2% (inactive)
[4]
  growth: 92.5% (inactive) and 86.8% (inactive)
[5]
  growth: 86.6% (inactive) and 75.5% (inactive)
[9]
  growth: 91% (inactive) and 95.2% (inactive)
[6]
  growth: 36.8% (inactive) and 53.5% (inactive)
[7]
  growth: 89.3% (inactive) and 63.1% (inactive)
[10]
  growth: 89.4% (inactive) and 88.8% (inactive)
[8]
  growth: 92.4% (inactive) and 84% (inactive)

## NS(=O)(=O)c1cc2c(cc1Cl)NC(C(Cl)Cl)NS2(=O)=O (stereo not drawn)
[1]
  growth: 99.8% (inactive)
[2]
  growth: 96.7% (inactive) and 100% (inactive)
[3]
  growth: 99.2% (inactive) and 95.3% (inactive)
[4]
  growth: 96.6% (inactive)
[5]
  growth: 97.4% (inactive) and 114% (inactive)
[6]
  growth: 101% (inactive) and 109% (inactive)
[7]
  growth: 119% (inactive) and 126% (inactive)
[10]
  growth: 124% (inactive) and 128% (inactive)
[8]
  growth: 101% (inactive) and 108% (inactive)

## CCN(CC)CCNc1ccc(C)c2sc3ccccc3c(=O)c12 (tested in a mixture with another compound)
[1]
  growth: 8.47% (active) and 20% (inactive)
[2]
  growth: 10.1% (inactive) and -9.01% (active)
[3]
  growth: 23.7% (inactive) and 32.3% (inactive)
[4]
  growth: 48.8% (inactive) and 51.6% (inactive)
[5]
  growth: 40.7% (inactive) and 53.3% (inactive)
[6]
  growth: -29.6% (active) and 3.62% (active)
[7]
  growth: 58.9% (inactive) and 62.8% (inactive)
[10]
  growth: 122% (inactive) and 81.6% (inactive)
[8]
  growth: 43.1% (inactive) and 43% (inactive)

## Cn1c(SSc2ccc(-c3cccnc3)n2C)ccc1-c1cccnc1
[1]
  growth: 86.8% (inactive) and 58.3% (inactive)
[2]
  growth: 96.5% (inactive) and 92.1% (inactive)
[4]
  growth: 141% (inactive) and 115% (inactive)
[5]
  growth: 80.3% (inactive) and 101% (inactive)
[9]
  growth: 131% (inactive) and 120% (inactive)
[6]
  growth: 103% (inactive) and 88.1% (inactive)
[7]
  growth: 98.9% (inactive) and 102% (inactive)
[10]
  growth: 104% (inactive)
[8]
  growth: 103% (inactive) and 101% (inactive)

## Oc1c(Cl)cc(Cl)cc1Sc1cc(Cl)cc(Cl)c1O
[1]
  growth: 42.1% (inactive) and 77.1% (inactive) and 107% (inactive)
[2]
  growth: 11.8% (inactive) and -29% (active) and 41.3% (inactive)
[3]
  growth: 31.7% (inactive) and 2.65% (active) and 71.7% (inactive)
[4]
  growth: 49.9% (inactive) and 102% (inactive)
[5]
  growth: 78.1% (inactive) and 38.2% (inactive) and 93.3% (inactive)
[6]
  growth: 56.5% (inactive) and 33.3% (inactive) and 73.7% (inactive)
[7]
  growth: 47.1% (inactive) and 11.6% (inactive) and 76.5% (inactive)
[10]
  growth: 47.9% (inactive) and 53.5% (inactive) and 78.2% (inactive)
[8]
  growth: 15.8% (inactive) and 10.8% (inactive) and 82.7% (inactive)
